Shown are actives, neighbours in structure and some others; about 19% of the full set was active somewhere.
DT40 TDP1 no CPT: qHTS for Inhibitors of human tyrosyl-DNA phosphodiesterase 1 (TDP1): qHTS in cells in absence of CPT. Potency, µM (titrated, usually from 46.2 µM), inactives show at the top dose activity change, negative = growth inhibition, hits mostly inhibitors. AID 686978, 2013. DT40 Tdp1-/- hTDP1 cells, no CPT, ATP luminescence, 48 h. hit rate 15% among 420,000; note: potency is the fitted concentration of half-maximal effect; nearly all actives have a fitted effect of over 55% in size
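Camptothecin absent (DMSO only). Human TDP1-complemented DT40 knockout cells, 400 cells/well, 37 °C for minimum 48 hr; ATP measured via CellTiter-Glo, 30 min dark incubation, luminescence.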
HT1080NT lethal: kills 2HG-producing HT-1080-NT fibrosarcoma cells. HT-1080-NT fibrosarcoma viability, CellTiter-Glo ATP luminescence, 48 h. Potency, µM (highest dose often 46.1 µM), without a hit: top-dose activity, negative = less viability, actives largely listed as cytotoxic. hit rate 1.6% among 360,000. AID 686970;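 note: NT is the 2HG producing partner of a matched IDH1 knockdown line; potency is the fitted concentration of half-maximal effect; 0% = DMSO-treated cells and -100% = media-only wells without cells; nearly all actives have a fitted effect of over 55% in size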
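A 48-hour cytotoxicity screen used HT-1080-NT cells plated 2 hours before compound delivery. ATP-based CellTiter-Glo luminescence measured viability, normalized to DMSO and no-cell controls.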
IL-1B inflam inh: inhibitors of inflammasome signaling (IL-1 beta secretion). hit rate 4.7% among 360,000. activity change, % at 57.5 µM. THP-1 LPS/ATP IL-1B secretion, AlphaLISA, 16 h; active compounds read low; in the data active = activity change below about -50%; inconclusive = mostly about -30% to -49%
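THP-1 cells pretreated 1 hr with compounds (up to 57.5 uM final), then stimulated with LPS (250 ng/mL final) plus ATP (1.25 mM final); secreted IL-1B measured by AlphaLISA after 16 hr, decreased signal indicating inhibition.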
HT1080 IDH1KD tx: kills HT-1080 cells with IDH1 knockdown; Potency, µM (top dose mostly 46.1 µM), without a hit: at the top dose activity, negative = toxicity, hits mostly cytotoxic; hit rate 2% among 360,000; AID 686971; HT-1080 IDH1 knockdown viability, ATP luminescence, 48 h;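 note: potency is the fitted concentration of half-maximal effect; 0% = DMSO wells and -100% = cell-free medium wells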
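Cytotoxicity counter-line: IDH1KD HT-1080, 48 h, CellTiter-Glo. Curves classed by r2, magnitude and activity.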
DT40 TDP1 CPT: DT40-hTDP1 cell growth loss with CPT; hit rate 12% among 420,000; Potency, µM (top dose mostly 46.2 µM), for inactives: at the highest dose activity change, negative = growth inhibition, hits mostly inhibitors; chicken DT40 Tdp1-/-;hTDP1 cells + 20 nM CPT, ATP luminescence, 48 h; note: potency is the fitted concentration of half-maximal effect; nearly all actives have a fitted effect of over 55% in size
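Chicken DT40 Tdp1-/- cells stably complemented with human TDP1 were seeded at 400 cells/well in medium containing 20 nM camptothecin, exposed to pin-transferred compounds, and grown at 37 °C for at least 48 hr. Viability was read as ATP luminescence.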
An asterisk follows results filed as active; i = inactive; ? = inconclusive; / = no result shown; [ ] = remark or other dose. Unless noted, calls come from the whole dose curve; as a rule, active = well fitted curve in the direction sought with a large enough effect; inconclusive = small, poorly fitted or top-dose-only effect, or another doubt; inactive = no such curve, though single readings can be large; an effect the other way counts as inactive or inconclusive. Unless noted, % is set by controls: 0 for no effect and ±100 for the full control effect.

SMILES	DT40 TDP1 no CPT	HT1080NT lethal	IL-1B inflam inh	HT1080 IDH1KD tx	DT40 TDP1 CPT
O=C(/C=C\c1ccccc1)NC1CC(=O)N(c2ccccc2)C1 (stereo unspecified)	-7%	/	/	/	-16%
COc1ccc(N(C)C(=O)c2cc3c(s2)-c2ccc(Cl)cc2S(=O)(=O)C3)c(OC)c1	?	5%	-9	-11%	18µM*
Cc1ccc(CSc2nccc(-c3c(C)nc4ccccn34)n2)cc1	16µM*	2%	-12	1%	?
CCN(CC)S(=O)(=O)c1cccc(-c2nnc(SC(C)C#N)n2Cc2ccccc2)c1 (stereo unspecified)	18µM*	-15%	-19	-9%[9.24 µM]	15µM*
CCOc1cc2c(cc1O)CCC1C2CCC2(C)C(O)CCC12 (stereo unspecified)	0.21µM*	?	10	?	0.26µM*
COc1cc(/C=N/NC(=O)c2cccnc2)ccc1OS(=O)(=O)c1cc(C)ccc1C	23µM*	-27%	-76*	-23%	?
Cc1cc(C)cc(NC(=O)c2sc3nc[nH]c(=O)c3c2C)c1	-23%	/	/	/	-15%
CC(C)Nc1cc(C(F)(F)F)nc(-c2ccccn2)n1	18µM*	3%	-16	1%	18µM*
Cn1c(N)c(C(=O)CN2CCN(S(=O)(=O)c3ccccc3C#N)CC2)c(=O)n(C)c1=O	-15%	3%	12	0%	-15%
O=[N+]([O-])c1ccccc1/C=N/NC1=NCCN1	-8%	-1%	-7	0%	2%
COc1ccc(NS(=O)(=O)c2ccc(C)c(NC(=O)NC3CCCCC3)c2)cc1	?	0%	-74*	-13%	?
COCCNCCCOc1ccc(Br)cc1Cl	?	-25%	?	-17%	?
NS(=O)(=O)c1ccc(NC(=O)CN2C(=O)C3C4C=CC(C4)C3C2=O)cc1 (stereo unspecified)	-17%	-8%	-6	10%	-7%
O=C(CN1C(=O)NC2(CCCC2)C1=O)Nc1cc(C(F)(F)F)ccc1N1CCCCC1	-20%	0%	-72*	-4%	?
CCNC(=O)C1(C)CCN(C(=O)c2cccs2)C1 (stereo unspecified)	-4%	?	39	27%	-52%
CCC(CN(C)C)Oc1cc(NCc2ccccc2)c2ncn(C(C)C)c2c1 (stereo unspecified)	?	-13%	15	-13%	26µM*
CCOC(=O)C1=CNS(=O)(=O)NC1c1ccc(OC(C)=O)cc1 (stereo unspecified)	-17%	0%	12	-3%	-11%
NC(=O)COC(=O)c1cc(-c2ccco2)nc2ccccc12	-3%	-7%	-20	3%	7%
O=C(NCC1CCC2(CCN(Cc3cccc4ncccc34)CC2)O1)c1ccccc1 (stereo unspecified)	-18%	/	/	/	-17%[9.04 µM]
CCN(CC)S(=O)(=O)c1ccc(-c2cc(C(=O)OC)sc2C(F)(F)F)cc1	18µM*	-5%	-21	-2%	-30%
COc1ccc(-c2nc3c4ccccc4n(CC(=O)Nc4cc(F)ccc4F)c(=O)n3n2)cc1	-28%	/	/	/	-1%
O=C(c1ccco1)N1CCN(c2ncnc3scc(-c4ccc(Cl)cc4)c23)CC1	?	-26%	52	-28%	?
O=C(/C=C/c1ccccc1)NC(=S)NNC(=O)c1cnccn1	5.8µM*	-27%	34	?	3.3µM*
COc1ccc(C(=O)C2CCCN(Cc3cccn3-c3nccs3)C2)cc1OC (stereo unspecified)	13µM*	?	-28	?	18µM*
Fc1ccccc1OCc1nc(-c2ccc(-n3cccc3)cc2)no1	0%	/	/	/	1%
SMILES	DT40 TDP1 no CPT	HT1080NT lethal	IL-1B inflam inh	HT1080 IDH1KD tx	DT40 TDP1 CPT
CCc1nc2sc3c(N4CCC(C)CC4)ncnc3c2c2c1CCCC2	6%	/	/	/	5%
CC(=O)O[C@H]1C[C@@]2(O)[C@@H](OC(=O)c3ccccc3)C3[C@@](C)([C@@H](O)C[C@H]4OC[C@@]34OC(C)=O)[C@@H](O)[C@H](OC(C)=O)C(=C1C)C2(C)C (stereo partly specified)	18µM*	?	12	?	16µM*
COc1ccccc1N1CCN(CC(O)COc2c(OC)cccc2OC)CC1 (stereo unspecified)	?	-15%	33	-14%	16µM*
COc1ccc(-c2cc(=O)oc3c(C)c(OCC(=O)Nc4cccnc4)ccc23)cc1	-15%	-1%	37	8%	?
COc1ccc(C(=O)C2CCCN(Cc3cc(C)c(O)c(C)c3)C2)c(OC)c1 (stereo unspecified)	21µM*	?	?	-26%	?
COc1cc(C(=O)N/N=C(\Cc2ncc[nH]2)c2ccccc2)cc(OC)c1OC	5.2µM*	9.2µM*	69	4.6µM*	2.1µM*
COC(=O)C1=C(C)N(CC2CC2)C(=NCc2cc(OC)c(OC)c(OC)c2)N[C@H]1c1ccccc1	23µM*	5%	-1	8%	?
Cc1cccc(Nc2nc(N)c([N+](=O)[O-])c(N3CC(C)CC(C)C3)n2)c1 (stereo unspecified)	18µM*	16µM*	-101*	21µM*	?
F[B-](F)(F)c1cncc2ccccc12	-14%	0%	-1	-6%	0%
CN1CCC(N(C)S(=O)(=O)c2ccc(NC(=O)c3ccc(S(=O)(=O)N(C)C)cc3)cc2)CC1	-27%	5%	-11	16%	0%
COc1ccc(CCNC(=O)c2ccccc2NC(=O)C2=C(C)OCCS2)c(OC)c1	10µM*	0%	0	-10%	21µM*
COC(=O)c1c(NC(=O)CSc2nc(-c3ccco3)cc(C(F)(F)F)n2)sc2c1CCCC2	?	5%	-19	2%	-11%
N=c1sc2ccccc2n1-c1ccccc1	26µM*	-10%	10	?	?
COc1ccc(OC)c(-c2cc(-c3cccnc3)nc(N)c2C#N)c1	0.92µM*	1.8µM*	16	1.5µM*	0.92µM*
CN(CC1CCCN(CCc2ccccc2F)C1)C(=O)c1cc2ccccc2o1 (stereo unspecified)	?	-3%	?	-3%	?
Cc1[nH]c2ccc(C(=O)NCCCN3CCOCC3)cc2c1C	1%	10%	-7	2%	3%
CC(C)[C@H](NC(=O)c1ccc(C(C)(C)C)cc1)C(=O)Nc1nnc(C2CC2)s1	?	-12%	-3	-2%	23µM*
COc1cnc(-c2ccccc2)[nH]c1=O	-13%	18%	-4	-2%	-12%
CSc1nc(N)c2ncn([C@@H]3O[C@H](COP(=O)(O)OP(=O)(O)OP(=O)(O)O)[C@@H](O)[C@H]3O)c2n1	-9%	/	/	/	-28%
COc1cccc(NC(=O)CN(C)C(=O)[C@@H]2CCCN2C(=O)c2cccs2)c1	?	-12%	-13	?	-27%
CCC(=O)Nc1cc(SCCO)cc([N+](=O)[O-])c1	-9%	-7%	-6	4%	-12%
